{
  "source": "paper doi:10.1101/2023.07.10.548322",
  "data": [
    {"target": "alpha-synuclein (aSyn) WT (human, UniProt P37840 1-140)", "experiment": "RNA Bind-n-Seq", "conditions": "ssRNA", "units": {"binding signal": "enrichment score"}, "values": [
      {"sequence": "GAGGUGGUAGGG", "binding signal": 57.4},
      {"sequence": "AGUGGGGGGGAG", "binding signal": 43.8},
      {"sequence": "UGGGUGGGUGGG", "binding signal": 46.4},
      {"sequence": "AGGGGGAUGUGG", "binding signal": 54.6},
      {"sequence": "GGGAAGGUUGUG", "binding signal": 43.8},
      {"sequence": "AGUUGGUGGUGG", "binding signal": 46.4},
      {"sequence": "GGAGGUAGGGAG", "binding signal": 43.8},
      {"sequence": "GGGGAGUGGAUG", "binding signal": 49.1},
      {"sequence": "GGUGGAUGAGGG", "binding signal": 41.1},
      {"sequence": "GGAGGUGGUGCG", "binding signal": 41.1},
      {"sequence": "GGCGGGGGGUGA", "binding signal": 43.8},
      {"sequence": "GUGGGGGUGGAU", "binding signal": 60.2},
      {"sequence": "UGGAUGGCGGGG", "binding signal": 43.8},
      {"sequence": "UGGGGGUGGAUG", "binding signal": 43.8},
      {"sequence": "GGAAUGGGGUGG", "binding signal": 43.8},
      {"sequence": "GGGGGGGGGGUG", "binding signal": 49.1},
      {"sequence": "UGGGGGGAGAAG", "binding signal": 41.1},
      {"sequence": "CGGAGGUGGGUG", "binding signal": 41.1},
      {"sequence": "GAGUGGGUGGGA", "binding signal": 43.8},
      {"sequence": "CGUGGGAGGGGG", "binding signal": 43.8},
      {"sequence": "AGGGGUUUUGGG", "binding signal": 43.8},
      {"sequence": "GGGGGUGGUGUU", "binding signal": 49.1},
      {"sequence": "GUGGGUGUGGUA", "binding signal": 41.1},
      {"sequence": "GUGUGGCGGAGG", "binding signal": 46.4},
      {"sequence": "GGGGGUGGCAGA", "binding signal": 43.8},
      {"sequence": "UGAGUGGGUGGU", "binding signal": 43.8},
      {"sequence": "GGGGAUGGUAGG", "binding signal": 43.8},
      {"sequence": "GGGGGAUGUGGU", "binding signal": 46.4},
      {"sequence": "UGGGGAGUGGGU", "binding signal": 51.8},
      {"sequence": "GGGCAGUGGAGG", "binding signal": 54.6},
      {"sequence": "UGUGGGCGGGAG", "binding signal": 54.6},
      {"sequence": "UGGGGUGGGAGU", "binding signal": 46.4},
      {"sequence": "AGUGCGGGGGGG", "binding signal": 49.1}
    ]}
  ]
}
